About 83,000 compounds went through this panel and 20% of them were active in at least one assay; those are over-represented in the sample as a whole.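 The test compound was applied at a single concentration to cells in 96-well plates for 48 hours, and percent growth was recorded.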 Unmarked numbers belong to inactive results. Active and inactive are the calls of the source. How the source made its calls: active means growth percent below 10; inactive means the rest.

The test system of the assay is MDA-MB-468 breast. In words: NCI-60 one-dose screen, 48 h (100 = growth as untreated, 0 = no growth, -100 = all killed). Conditions: 10 µM unless noted.
For the compound `Cc1csc(/N=C(N)/N=C(\N)c2cccc(Br)c2)n1`, the growth was 79.7%.

As for `N#Cc1nc(-c2ccc(Cl)cc2)oc1S(=O)(=O)N1CCN(c2ccc(F)cc2)CC1`, the growth was 105%. On to `Cc1ccc(S(=O)(=O)OC[C@@]2(C)CC[C@]3(C)CC[C@]4(C)C(=C3C2)C=C[C@@H]2[C@@]3(C)CCCNC(C)(C)[C@@H]3CC[C@]24C)cc1`, for which the growth is -88.5% (active). As to `Nc1ncnc2c1C(c1ccc([N+](=O)[O-])cc1)c1sc3c(F)cccc3c1O2` (stereo not given), the growth is -15% (active). Take `NC(=O)c1c(NC(=O)c2ccc(C3CCCCC3)cc2)sc2c1CCC(=O)C2`: the growth is -10.3% (active). Take `CCN(CC)CCN1C(=O)c2c(c(C)c3c(oc4ccc(OC)cc43)c2C)C1=O`: the growth was 101%. The result for `C=C1C(=O)O[C@H]2[C@H]1CC/C(COC(=O)NCCc1ccc(Br)cc1)=C\CC[C@@]1(C)O[C@@H]21` reads 4.63% (active); that for `CCOC(OCC)C(=O)c1ccccc1`, 102%.

Turning to `COc1ccccc1/C=C1\Oc2ccc(O)c(O)c2C1=O`, the growth was 101%. The result for `O=C1CCC/C=C\C[C@H]2C=C(Cl)C(=O)/C2=C/C[C@H](CCCCC(F)(F)F)OC(=O)CCC/C=C\C[C@H]2C=C(Cl)C(=O)/C2=C/C[C@H](CCCCC(F)(F)F)O1` reads -72.2% [7.5 µM] (active).

`CCN1CCCC1CNC(=O)c1ncc(-c2ccc(C(F)(F)F)cc2)c(NC2CCCCCC2)n1` (stereo not given): the growth is 80.8%. Take `O=C(Nc1ccc2[nH]ncc2c1)c1csc(Nc2ccccc2)n1`: the growth was 14.4%. `COc1cc2nccc(Oc3ccc(NC(=O)C4(C(=O)Nc5ccc(F)cc5)CC4)cc3)c2cc1OC(=O)c1ccc(N)cc1`: the growth is 59.3%. As for `CC(=O)COc1ccc(Cl)cc1Cl`, the growth is 92.4%.

Turning to `C#C[C@]1(O)CC[C@H]2[C@@H]3CC=C4c5sc(Nc6cccc(C)n6)nc5CC[C@]4(C)[C@H]3CC[C@@]21C`, the growth was 35.7%. The same measure for `CC(C)(C)c1ccc(C(=O)Nc2sc3c(c2C(N)=O)CCC(=O)C3)cc1`: -54.7% (active). On to `CCOC(=O)c1c2c(c(C)n1Cc1ccccc1)-c1nc(N)ncc1CC2`, for which the growth is 100%. Consider `Cc1ccc2oc3nc(C)c(C(=O)NCc4ccccc4)cc3c(=O)c2c1`, for which the growth is 96.7%. On to `C=C(CN=[N+]=[N-])[C@@H]1CC[C@]2(C)[C@H](CC[C@@H]3[C@H]4[C@H]5OC(=O)[C@@]4(CCC5(C)C)CC[C@]32C)[C@@]1(C)CCC#N`, for which the growth was 72.3% [100 µM]. For `Cc1cc2c3ccccc3ccc2[n+]2ccccc12`, the growth is -60.6% (active). The same measure for `Clc1ccc2oc3c(NCCCn4ccnc4)c4ccccc4nc3c2c1`: 51.6%; for `CC1CC(C)S(=O)(=O)C1` (stereo not given): 112%; for `CCCOC(=O)Nc1nc2ccc(SCC)cc2s1`: 46.2%. For `COC(=O)c1c2c(n3ccccc13)C(=O)c1ccccc1C2=O`, the growth is 95.7%.

`COc1cc(NC(=O)CCSc2nc3ccccc3c(=O)n2Cc2ccccc2)cc(OC)c1OC`: the growth is 93.3%.

Take `Cc1cc2nc(C(Cl)Cl)nc(-c3ccccc3)n2n1`: the growth was -20.7% (active). The result for `C/C(=C\c1ccc2ccccc2c1)[N+](=O)[O-]` reads -22.8% (active).

On to `COC(=O)/C(CCC=C(C)C)=C1\[C@@H](OC(C)=O)C[C@@]2(C)[C@H]1C[C@@H](O)[C@H]1[C@@]3(C)CC[C@H](NCc4ccccc4)[C@@H](C)[C@@H]3CC[C@@]12C`, for which the growth was 76.8%. The result for `O=C1NC(=O)c2cc([N+](=O)[O-])cc3cccc1c23` reads 91%; that for `S=C1CCCC(=S)N1`, 100%; that for `CCOc1cc2c(cc1OCC)C(c1cc(C)c(O)c(C)c1)NCC2` (stereo not given), 102%. Consider `O=C(c1cnn2c1NC(c1ccc(F)cc1)C2)N1CCCCC1` (stereo not given), for which the growth was 107%. The same measure for `CCC(C)(C)c1cc(O)c(C(C)(C)CC)cc1O`: -2.33% (active). In the case of `COc1ccc(/C(C)=C(/c2ccc(OCCCN(C)C)cc2)c2ccc(OC(=O)Cc3ccccc3)cc2)cc1`, the growth is 87.2%.

With `COc1cc(OC)c(C(=O)/C=C/c2cccc(C#N)c2)c(OC)c1`, the growth is -13.8% (active). For `NC(=N\N=C/c1cccc([N+](=O)[O-])c1)/C(N)=N\N=C/c1cccc([N+](=O)[O-])c1`, the growth was 64.9%. Regarding `CCc1nn2c(-c3ccc(Cl)cc3C)c(-c3cc(OC)c(OC)c(OC)c3)nc2s1`, the growth was 68.2%. The result for `Cc1csc2ccc(Cl)cc12` reads 96.8%. On to `CN1CCN(Cc2ccc(NC(=O)c3cncc(C#Cc4cnc5ccc(O[C@H]6CCOC6)nn45)c3)cc2C(F)(F)F)CC1`, for which the growth is -59.7% (active). The same measure for `CO/N=C(/C(=O)NC1C(=O)N2C(C(=O)O)=C(COC(N)=O)CSC12)c1ccco1` (stereo not given): 109%.

These data come from PubChem BioAssay (NCI).
